What was measured:
Assay in all cases: log2 ratio of Biotin-Ahx-Ub-VS probe labelling (fragment/DMSO); higher = less target engagement (more negative = stronger competition), active = hit call of the paper (q ≤ 0.05, log2 ratio ≤ -1)
Settings in all cases: compound concentration: 200 uM; treatment time: 3 h
OTUD6B = target: T1, OTUD6B (UniProt Q8N6M0)
T1 sequence (whole entry): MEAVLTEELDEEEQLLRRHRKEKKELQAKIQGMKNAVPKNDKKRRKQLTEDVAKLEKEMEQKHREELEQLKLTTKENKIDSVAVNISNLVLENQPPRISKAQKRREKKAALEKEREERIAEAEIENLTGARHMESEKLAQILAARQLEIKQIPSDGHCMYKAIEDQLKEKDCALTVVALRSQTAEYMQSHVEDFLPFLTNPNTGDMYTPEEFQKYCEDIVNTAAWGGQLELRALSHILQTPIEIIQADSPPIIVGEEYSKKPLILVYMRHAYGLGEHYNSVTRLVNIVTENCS
How it was run: (§1)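 Global-median-normalised Spectronaut label-free quantities were compared by unpaired t-test, and values are average log2 ratios of fragment over vehicle. Only proteins with ≥2 unique peptides were used. HEK293T lysate (495 µg per sample) was treated in triplicate with fragment at 200 µM or vehicle for 3 h and then with Biotin-Ahx-Ub-VS at 0.5 µM final for 1 h. Labelled DUBs were then NeutrAvidin-enriched, digested with LysC and trypsin, and run by diaPASEF LC-MS/MS.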

OTUD7B = target: T2, OTUD7B (UniProt Q6GQQ9)
T2 sequence (whole entry): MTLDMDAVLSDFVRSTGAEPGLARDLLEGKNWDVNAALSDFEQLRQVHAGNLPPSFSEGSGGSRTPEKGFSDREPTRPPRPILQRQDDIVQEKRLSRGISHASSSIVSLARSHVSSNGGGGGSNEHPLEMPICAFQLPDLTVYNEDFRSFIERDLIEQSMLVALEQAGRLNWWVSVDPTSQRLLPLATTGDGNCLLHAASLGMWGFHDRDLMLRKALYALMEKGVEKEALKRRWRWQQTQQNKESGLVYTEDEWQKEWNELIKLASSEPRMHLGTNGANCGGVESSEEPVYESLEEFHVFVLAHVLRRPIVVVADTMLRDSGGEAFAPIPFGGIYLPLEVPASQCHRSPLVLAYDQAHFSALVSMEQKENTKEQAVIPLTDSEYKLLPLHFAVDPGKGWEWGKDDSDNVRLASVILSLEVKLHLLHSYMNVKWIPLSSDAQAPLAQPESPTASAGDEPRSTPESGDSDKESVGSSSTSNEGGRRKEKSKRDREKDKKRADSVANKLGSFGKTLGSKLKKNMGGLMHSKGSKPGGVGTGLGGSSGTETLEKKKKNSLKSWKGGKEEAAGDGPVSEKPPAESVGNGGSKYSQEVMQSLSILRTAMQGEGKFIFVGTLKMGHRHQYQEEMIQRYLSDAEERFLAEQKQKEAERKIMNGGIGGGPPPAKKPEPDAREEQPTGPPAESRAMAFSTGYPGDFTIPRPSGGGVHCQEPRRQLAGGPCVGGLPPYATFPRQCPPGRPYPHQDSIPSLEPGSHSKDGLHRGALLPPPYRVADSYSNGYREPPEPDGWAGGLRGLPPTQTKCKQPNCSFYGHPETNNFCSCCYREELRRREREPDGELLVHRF
How it was run: as §1

PRPF8 = PRPF8 (UniProt Q6P2Q9)
How it was run: as §1

PSMD7 = target: T3, PSMD7 (UniProt P51665)
T3 sequence (whole entry): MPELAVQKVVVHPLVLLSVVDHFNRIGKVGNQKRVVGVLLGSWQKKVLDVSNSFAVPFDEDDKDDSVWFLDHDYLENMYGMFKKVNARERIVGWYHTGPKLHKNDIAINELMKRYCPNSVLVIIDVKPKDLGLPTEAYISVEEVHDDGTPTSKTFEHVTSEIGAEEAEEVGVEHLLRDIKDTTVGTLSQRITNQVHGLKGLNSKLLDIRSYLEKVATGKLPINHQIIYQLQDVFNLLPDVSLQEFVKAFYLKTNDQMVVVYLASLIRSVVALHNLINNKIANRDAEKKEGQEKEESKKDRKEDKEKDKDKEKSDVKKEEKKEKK
How it was run: as §1

UCHL1 = UCHL1 (UniProt P09936)
How it was run: as §1

UCHL3 = target: T4, UCHL3 (UniProt P15374)
T4 sequence (whole entry): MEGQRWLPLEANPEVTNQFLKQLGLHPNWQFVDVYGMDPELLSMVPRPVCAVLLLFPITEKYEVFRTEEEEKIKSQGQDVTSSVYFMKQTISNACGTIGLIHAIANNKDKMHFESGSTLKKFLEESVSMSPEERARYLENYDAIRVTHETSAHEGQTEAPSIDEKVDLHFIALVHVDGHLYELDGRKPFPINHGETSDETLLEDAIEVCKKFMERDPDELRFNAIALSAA
How it was run: as §1

UCHL5 = target: T5, UCHL5 (UniProt Q9Y5K5)
T5 sequence (whole entry): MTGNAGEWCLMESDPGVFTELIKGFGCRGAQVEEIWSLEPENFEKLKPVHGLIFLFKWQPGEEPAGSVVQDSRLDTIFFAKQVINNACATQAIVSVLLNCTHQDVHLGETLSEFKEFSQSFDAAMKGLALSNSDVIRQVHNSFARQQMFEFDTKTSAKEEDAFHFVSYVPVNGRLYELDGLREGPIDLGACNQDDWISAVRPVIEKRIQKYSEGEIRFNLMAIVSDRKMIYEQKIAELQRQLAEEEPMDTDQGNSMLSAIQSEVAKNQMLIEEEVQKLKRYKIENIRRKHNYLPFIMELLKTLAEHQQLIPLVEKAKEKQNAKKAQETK
How it was run: as §1

USP10 = USP10 (UniProt Q14694)
How it was run: as §1

USP15 = target: T6, USP15 (UniProt Q9Y4E8)
T6 sequence (whole entry): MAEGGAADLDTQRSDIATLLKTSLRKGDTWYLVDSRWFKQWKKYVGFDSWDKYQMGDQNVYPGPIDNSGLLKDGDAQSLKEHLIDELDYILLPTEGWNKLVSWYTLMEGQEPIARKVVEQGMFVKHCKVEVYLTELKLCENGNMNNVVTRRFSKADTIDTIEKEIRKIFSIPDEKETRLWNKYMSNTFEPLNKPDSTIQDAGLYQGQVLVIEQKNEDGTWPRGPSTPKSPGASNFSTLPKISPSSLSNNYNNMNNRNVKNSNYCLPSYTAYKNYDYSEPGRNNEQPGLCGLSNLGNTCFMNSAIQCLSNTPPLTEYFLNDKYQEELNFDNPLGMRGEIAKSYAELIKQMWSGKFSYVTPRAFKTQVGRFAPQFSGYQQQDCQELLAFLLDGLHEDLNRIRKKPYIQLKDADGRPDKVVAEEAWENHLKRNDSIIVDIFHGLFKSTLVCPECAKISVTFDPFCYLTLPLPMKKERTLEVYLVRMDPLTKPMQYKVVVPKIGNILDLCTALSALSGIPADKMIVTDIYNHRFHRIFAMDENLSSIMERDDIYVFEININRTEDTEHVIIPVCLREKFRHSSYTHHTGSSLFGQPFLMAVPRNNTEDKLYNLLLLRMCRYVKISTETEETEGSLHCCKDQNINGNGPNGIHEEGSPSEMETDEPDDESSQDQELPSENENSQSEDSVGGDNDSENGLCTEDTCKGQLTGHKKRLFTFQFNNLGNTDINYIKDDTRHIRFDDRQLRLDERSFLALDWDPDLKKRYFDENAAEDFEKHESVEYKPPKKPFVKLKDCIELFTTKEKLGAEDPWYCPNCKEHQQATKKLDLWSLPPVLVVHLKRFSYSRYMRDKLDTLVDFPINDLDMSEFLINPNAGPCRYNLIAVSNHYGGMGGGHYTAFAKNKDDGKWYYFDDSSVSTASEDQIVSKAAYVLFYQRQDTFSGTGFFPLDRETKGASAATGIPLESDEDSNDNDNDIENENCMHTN
How it was run: as §1

Measured: log2 ratio of Biotin-Ahx-Ub-VS probe labelling

Chain of USP10 (Q14694 whole entry): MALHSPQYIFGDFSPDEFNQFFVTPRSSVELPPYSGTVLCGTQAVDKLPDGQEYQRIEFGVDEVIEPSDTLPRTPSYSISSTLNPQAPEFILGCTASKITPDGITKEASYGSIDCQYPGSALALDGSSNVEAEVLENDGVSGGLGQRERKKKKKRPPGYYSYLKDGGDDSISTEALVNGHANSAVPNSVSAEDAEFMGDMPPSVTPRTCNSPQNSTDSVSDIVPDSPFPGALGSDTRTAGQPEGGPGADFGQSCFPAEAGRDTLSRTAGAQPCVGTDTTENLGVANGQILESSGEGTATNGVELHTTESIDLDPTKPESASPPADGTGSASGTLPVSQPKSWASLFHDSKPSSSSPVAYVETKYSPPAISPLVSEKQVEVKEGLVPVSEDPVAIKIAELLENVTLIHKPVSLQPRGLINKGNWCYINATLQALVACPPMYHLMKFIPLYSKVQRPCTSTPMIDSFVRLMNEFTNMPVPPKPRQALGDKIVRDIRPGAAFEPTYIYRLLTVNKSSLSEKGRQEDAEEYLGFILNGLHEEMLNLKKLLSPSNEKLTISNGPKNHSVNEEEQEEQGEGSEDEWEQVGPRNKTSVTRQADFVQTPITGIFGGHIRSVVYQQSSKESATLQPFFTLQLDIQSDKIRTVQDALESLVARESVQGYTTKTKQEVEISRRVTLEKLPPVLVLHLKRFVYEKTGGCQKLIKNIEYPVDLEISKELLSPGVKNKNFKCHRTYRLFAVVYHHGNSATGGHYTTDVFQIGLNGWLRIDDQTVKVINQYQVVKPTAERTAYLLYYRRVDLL
Chain of UCHL1 (P09936 whole entry, looked up): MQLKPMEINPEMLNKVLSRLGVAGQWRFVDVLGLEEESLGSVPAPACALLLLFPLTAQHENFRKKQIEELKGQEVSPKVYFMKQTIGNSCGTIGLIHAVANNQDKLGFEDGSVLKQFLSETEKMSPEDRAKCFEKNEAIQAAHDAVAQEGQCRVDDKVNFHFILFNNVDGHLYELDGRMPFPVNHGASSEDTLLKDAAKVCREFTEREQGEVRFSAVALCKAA

Cl.Cn1cnc2cc(CNC(=O)CCl)ccc21
inactive: OTUD6B -0.108 | OTUD7B -0.399 | PRPF8 0.126 | PSMD7 -0.0706 | UCHL3 0.249 | UCHL5 0.000192 | USP10 -0.194 | USP15 -0.333
active: UCHL1 -1.72
